# PubChem BioAssay (NCATS)
# Results filed as inconclusive are left out. This is one part of the list. A call without a number means that no potency is given here. Activity calls are given as the source filed them. Calls come from the whole dose curve; as a rule, active = well fitted curve in the direction sought with a large enough effect; inconclusive = small, poorly fitted or top-dose-only effect, or another doubt; inactive = no such curve, though single readings can be large; an effect the other way counts as inactive or inconclusive.
# What was measured:
# [1] = Cell Viability - LYMP2-014 (AID 983);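 note: series mostly up to about 92 µM; cells exposed to compound for 24 h at 37 °C; nearly all actives have a fitted effect of over 50% in size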
# Method in brief: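 Quantitative HTS in lymphoblastoid cells: 24 hr compound exposure, then CellTiter-Glo ATP luminescence. Positive control was tetraoctylammonium bromide, 6.4pM to 92 uM.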
# [2] = Cell Viability - LYMP2-016 (AID 984); note: nearly all actives have a fitted effect of over 55% in size
# Method in brief: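 qHTS, 1536-well: 2500 LYMP2-016 cells/well, 5 hr 37 C, compound added, 24 hr 37 C, CellTiter-Glo 30 min RT, luminescence. Tetraoctylammonium bromide positive control. AC50 via Hill fit.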
# [3] = Cell Viability - LYMP2-018 (AID 985); note: nearly all actives have a fitted effect of over 50% in size
# Method in brief: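 In this qHTS viability assay, cells are treated for 24 hr and cellular ATP is quantified by luciferase-based luminescence, with tetraoctylammonium bromide as positive control.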
# [4] = Cell Viability - LYMP2-020 (AID 986);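 note: series mostly up to about 92 µM; cells exposed to compound for 24 h at 37 °C; nearly all actives have a fitted effect of over 55% in size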
# Method in brief: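 Cells at 2500 per well receive a 24 hr compound exposure at 37 C. Viability is measured as ATP-dependent luciferase luminescence, with AC50 modeled from qHTS concentration-response curves.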
# [5] = Cell Viability - LYMP2-022 (AID 987); note: nearly all actives have a fitted effect of over 55% in size
# Method in brief: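 In this qHTS cytotoxicity screen, compound titrations were incubated 24 hr at 37 C with human lymphoblastoid cells in complete medium. Luciferase-based ATP luminescence provided the viability signal.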
# [6] = Cell Viability - LYMP2-024 (AID 988); note: nearly all actives have a fitted effect of over 60% in size
# Method in brief: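 Cells at 2500 per well received compound for 24 hr after a 5 hr settling period. Viability was scored by CellTiter-Glo luminescence, with AC50 from Hill fits.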
# [7] = Cell Viability - LYMP2-026 (AID 989);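 note: cells exposed to compound for 24 h at 37 °C; nearly all actives have a fitted effect of over 50% in size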
# Method in brief: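 Acute toxicity screen in complete culture medium, with 24 hr compound exposure at 37 C. Viability read as cellular ATP via luciferase reaction, with tetraoctylammonium bromide (6.4pM to 92 uM) as positive control.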
# [8] = Cell Viability - LYMP1-002 - Assay at 24 hr (AID 993)
# Method in brief: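 Viability was judged from intracellular ATP using a luciferase read-out, following a 24-hour compound incubation at 37 C of lymphoblastoid cells seeded at 2500 per well. Concentration-response data were fitted to the Hill equation for AC50.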
# [9] = Cell Viability - LYMP1-002 - Assay at 40 hr (AID 994); note: nearly all actives have a fitted effect of over 60% in size
# Method in brief: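 Concentration-dependent ATP loss after 40 hr treatment at 37 C defined toxicity; AC50 values were obtained by fitting the standard Hill equation.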
# [10] = qHTS for Inhibitors of the vitamin D receptor (VDR): Hit Validation using a Texas Red Assay (AID 602201); conditions: VDR coregulator binding, Texas Red fluorescence polarization; agonist-bound VDR ligand-binding domain; note: potency is the fitted concentration of half-maximal effect
# Method in brief: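 After a 2-hour room-temperature incubation, polarization of Texas-Red emission was read (Ex 595 nm/Em 615 nm). Final mix contained 7 nM Texas Red, 1.5 uM VDR-LBD and LG19078.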
# [11] = qHTS for Inhibitors of the vitamin D receptor (VDR): Hit Validation using a Cytotoxicity Assay (AID 602204); note: nearly all actives have a fitted effect of over 75% in size
# Method in brief: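 First, 20,000 cells are dispensed per well. Next comes a 4 h incubation, then compound addition and an 18 h incubation. Finally, ATP-based luminescent reagent is added and plates are read after 30 min.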
# [12] = target: Flap endonuclease 1 (Homo sapiens) (UniProt P39748); assay: qHTS Assay for the Inhibitors of FEN1: Confirmatory Assay for Cherry-picked Compounds (AID 720498); conditions: FEN1 flap cleavage, TAMRA/BHQ2 fluorogenic DNA substrate; note: potency is the fitted concentration of half-maximal effect; nearly all actives have a fitted effect of over 60% in size
# Chain of Flap endonuclease 1 (Homo sapiens) (P39748 whole entry, looked up): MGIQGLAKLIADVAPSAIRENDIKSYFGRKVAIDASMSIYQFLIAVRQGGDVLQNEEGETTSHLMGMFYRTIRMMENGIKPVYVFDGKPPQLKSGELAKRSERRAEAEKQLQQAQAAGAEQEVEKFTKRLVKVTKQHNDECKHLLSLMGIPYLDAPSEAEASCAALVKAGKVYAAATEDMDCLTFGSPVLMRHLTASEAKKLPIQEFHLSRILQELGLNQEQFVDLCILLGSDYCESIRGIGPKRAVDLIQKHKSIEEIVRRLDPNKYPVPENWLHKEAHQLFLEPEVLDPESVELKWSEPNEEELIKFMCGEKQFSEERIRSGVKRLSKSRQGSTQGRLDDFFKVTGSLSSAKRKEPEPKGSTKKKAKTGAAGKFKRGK
# Method in brief: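 Human FEN1 (10 nM reagent) was preincubated with compounds for 15 min at room temperature, then 50 nM final double-flap DNA substrate (5'-TAMRA flap, BHQ-2 quencher strand) was added. Fluorescence (ex 525/em 598 nm) was read at 0 and 15 min.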
# [13] = target: Rap guanine nucleotide exchange factor 3 (Homo sapiens) (UniProt O95398); assay: Confirmatory qHTS for antagonist of cAMP-regulated guanine nucleotide exchange factor 3 (EPAC1) (AID 1645880); note: nearly all actives have a fitted effect of over 55% in size
# Chain of Rap guanine nucleotide exchange factor 3 (Homo sapiens) (O95398 whole entry, looked up): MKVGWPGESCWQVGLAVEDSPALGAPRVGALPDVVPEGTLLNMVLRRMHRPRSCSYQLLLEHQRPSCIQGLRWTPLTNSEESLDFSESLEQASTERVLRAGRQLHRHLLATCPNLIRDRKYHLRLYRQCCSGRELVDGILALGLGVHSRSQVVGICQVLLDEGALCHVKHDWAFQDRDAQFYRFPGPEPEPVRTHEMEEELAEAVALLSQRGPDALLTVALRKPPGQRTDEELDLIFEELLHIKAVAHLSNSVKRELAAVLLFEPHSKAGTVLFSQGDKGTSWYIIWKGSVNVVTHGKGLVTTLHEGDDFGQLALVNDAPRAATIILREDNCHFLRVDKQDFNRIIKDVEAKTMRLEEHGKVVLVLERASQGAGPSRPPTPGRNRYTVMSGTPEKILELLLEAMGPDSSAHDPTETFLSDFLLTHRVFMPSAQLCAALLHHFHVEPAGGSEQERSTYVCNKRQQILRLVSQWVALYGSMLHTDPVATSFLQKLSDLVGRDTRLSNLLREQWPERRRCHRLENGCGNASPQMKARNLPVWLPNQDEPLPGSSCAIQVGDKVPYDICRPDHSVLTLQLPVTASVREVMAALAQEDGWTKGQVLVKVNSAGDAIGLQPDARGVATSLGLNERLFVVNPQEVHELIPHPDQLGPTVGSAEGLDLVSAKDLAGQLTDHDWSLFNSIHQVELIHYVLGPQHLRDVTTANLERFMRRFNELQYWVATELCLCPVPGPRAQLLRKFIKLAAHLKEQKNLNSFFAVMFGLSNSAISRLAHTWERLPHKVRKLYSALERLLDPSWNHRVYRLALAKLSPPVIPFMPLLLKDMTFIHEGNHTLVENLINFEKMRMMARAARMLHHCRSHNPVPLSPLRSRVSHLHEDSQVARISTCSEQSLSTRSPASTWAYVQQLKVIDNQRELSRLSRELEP
# Method in brief: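 Released BODIPY-GDP fluoresces less than Rap1-bound BODIPY-GDP; the signal is followed at 480/540 nm at 5-min intervals over 30 min, after 5 min at room temperature. Reactions contain 100 nM EPAC1, 250 nM RAP1B-BODIPY-GDP and 50 uM GDP; results are normalized to ATA and DMSO.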
structure (smiles),measurement,setting,value
CN(C)CCOC(c1ccccc1)c1ccccc1 (tested in a mixture with another compound),outcome,[1],inactive
same,outcome,[2],inactive
same,outcome,[3],inactive
same,outcome,[4],inactive
same,outcome,[5],inactive
same,outcome,[6],inactive
same,outcome,[7],inactive
same,outcome,[8],inactive
same,outcome,[9],inactive
CCOc1ccc(NC(=O)c2c(NC(=O)Cc3ccccc3)sc3c2CCC(C)C3)cc1 (stereo not drawn),Potency,[10],3.55 µM (active)
CCCCOc1ccc(CN2C(=O)C(=O)c3cc(Br)cc(C)c32)cc1OC,outcome,[11],inactive
CCC1CCCCN1CCCNC(=O)c1cc2c(Cl)nc3ccccc3c2s1 (stereo not drawn),Potency,[12],33.8 µM (active)
COc1cccc(Cn2c(=O)c(-c3ccc(F)cc3)nc3cnc(N4CCOCC4)nc32)c1,Potency,[13],inactive
